We go through 29 compounds from PubChem BioAssay AID602 (SRMLSC, 2007).

This experiment in a line: MRP1 drug-resistance reversers in H69AR cells – cell-based, doxorubicin co-treatment, primary screen (AID 602).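 On differential viability (reversal): larger differential means the compound sensitizes cells more to doxorubicin.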 Particulars: CellTiter-Glo, 72 h, at 10 µM; for differential viability (reversal): stronger effect = higher value. On the technique in general: ATP-based viability assays read luminescence as a measure of living cells.
Where [1] appears, read: H69AR cells + 2 uM doxorubicin, measured here: viability with 2 uM doxorubicin, stronger effect = lower value.
The mark [2] stands for this setting: H69AR cells, measured here: cytotoxicity without doxorubicin.

About 35 (0.04%) of roughly 85,000 compounds were called active.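 How the source made its calls: active means viability drop by adding the cancer drug above about 55%, with treated viability meeting a 40% cutoff (limit read from the data); inactive means the rest, inconclusive results apart.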 What follows is part of a selection rich in actives, with near analogues and random picks from the rest.

One may read the viability as a read-out of living cells in per cent, often relative to untreated cells. In the case of `CCNCCC(=O)N1c2ccccc2Sc2ccc(NC(=O)OCC)cc21`, under “H69AR cells + 2 uM doxorubicin”, the differential viability (reversal) is 8.86% (inactive). Also, the viability turned out to be 69.7% under setting [1] and 78.6% under setting [2].

Turning to `CCC(=O)NC(Nc1cc(C)ccn1)(C(F)(F)F)C(F)(F)F`, where the note is “H69AR cells + 2 uM doxorubicin”, the differential viability (reversal) was 7.06% (inactive). The viability under setting [1] stood at 92% and the viability under setting [2] was 99%.

As for `Oc1ccccc1CNc1ncc(Br)cc1Br`, for the setting “H69AR cells + 2 uM doxorubicin”, the differential viability (reversal) was -9.74% (inactive). Moreover, the viability under setting [1] came to 83.2% and the viability under setting [2] was 73.5%.

In the case of `COC(=O)c1ccc(Sc2ccc(F)cc2)c(N)c1`, the differential viability (reversal) (H69AR cells + 2 uM doxorubicin) is 11.2% (inactive). Besides, the viability by setting is: under setting [1], 97.4%; under setting [2], 109%.

For `CCOC(=O)/C(C#N)=C\c1c(C)cc(C)c(COC(C)=O)c1C`, the differential viability (reversal) (H69AR cells + 2 uM doxorubicin) is 5.79% (inactive). For the same compound, the viability runs as follows: under setting [1], 89.3%; under setting [2], 95.1%.

Consider `CC(CO)N1CCS(=O)(=O)CC1` (configuration not stated), for which the differential viability (reversal) (H69AR cells + 2 uM doxorubicin) is 9.77% (inactive). The viability runs as follows: under setting [1], 83.8%; under setting [2], 93.6%.

With `CC1(C)OC(=O)N2CCc3ccccc3C21C` (configuration not stated), the differential viability (reversal) (H69AR cells + 2 uM doxorubicin) is 3.59% (inactive). Besides, the viability reads like this: under setting [1], 88%; under setting [2], 91.6%.

For `COc1ccc(C2CC(=O)n3c(nc4ccccc43)S2)cc1OC` (configuration not stated), the differential viability (reversal) (H69AR cells + 2 uM doxorubicin) was 4.1% (inactive). Also, the viability under setting [1] is 111% and the viability under setting [2] is 115%.

As for `CCc1c(C)sc(NC(=O)c2cccs2)c1C(N)=O`, the differential viability (reversal) (H69AR cells + 2 uM doxorubicin) was 4.09% (inactive). Also, the viability is, setting by setting: under setting [1], 95.6%; under setting [2], 99.7%.

Take `O=C1CC(Sc2ncn[nH]2)C(=O)N1c1ccccc1` (configuration not stated): the differential viability (reversal) (H69AR cells + 2 uM doxorubicin) is 9.11% (inactive). For the same compound, the viability under setting [1] was 87% and the viability under setting [2] is 96.1%.

With `Cc1ccc(S(=O)(=O)NCC(=O)N2CCN(c3ccccn3)CC2)cc1`, the differential viability (reversal) (H69AR cells + 2 uM doxorubicin) was 14.2% (inactive). Besides, the viability is, setting by setting: under setting [1], 87.1%; under setting [2], 101%.

As for `Cc1ccc(S(=O)(=O)N2CCN(S(=O)(=O)N3CCOCC3)CC2)cc1`, the differential viability (reversal) (H69AR cells + 2 uM doxorubicin) is 3.28% (inactive). Besides, the viability runs as follows: under setting [1], 89.8%; under setting [2], 93.1%.

On to `CCOC(=O)c1c(N)sc(C(C)=O)c1C`, for which, where the note is “H69AR cells + 2 uM doxorubicin”, the differential viability (reversal) is 11.1% (inactive). Besides, the viability is 81.7% under setting [1] and 92.8% under setting [2].

As to `Cc1ccc(N(CC(=O)Nc2cc(C)cc(C)c2)S(=O)(=O)c2cccc3nonc23)cc1`, the differential viability (reversal) (H69AR cells + 2 uM doxorubicin) was -3.92% (inactive). Further, the viability turned out to be 101% under setting [1] and 96.6% under setting [2].

As to `Cc1ccc(NC(=S)NC(NC(=O)Cc2cccc3ccccc23)C(Cl)(Cl)Cl)cc1` (configuration not stated), where the note is “H69AR cells + 2 uM doxorubicin”, the differential viability (reversal) was 0.19% (inactive). Besides, the viability under setting [1] was found to be 0.8% and the viability under setting [2] came out at 0.99%.

For `CS(=O)(=O)N(Cc1ccc(Cl)cc1)c1ccc(C(=O)NCCSCc2ccco2)cc1`, the differential viability (reversal) (H69AR cells + 2 uM doxorubicin) was -17.6% (inactive). Moreover, the viability worked out at 111% under setting [1] and 93.7% under setting [2].

Take `Cc1cccc(NC(=O)C2CC(=O)OC23CCCC3)c1` (configuration not stated): for the setting “H69AR cells + 2 uM doxorubicin”, the differential viability (reversal) is 6.22% (inactive). The viability stood at 95.5% under setting [1] and 102% under setting [2].

In the case of `CCOc1c(Br)cc(/C=C2\C(=O)N(CCC#N)N=C2C)cc1OC`, the differential viability (reversal) (H69AR cells + 2 uM doxorubicin) is -46.8% (inactive). For the same compound, the viability is, setting by setting: under setting [1], 73%; under setting [2], 26.2%.

Consider `COc1c(F)c(F)c(C(=O)O)c(Nc2ccccc2C)c1F`, for which the differential viability (reversal) (H69AR cells + 2 uM doxorubicin) was 3.75% (inactive). Further, the viability was determined as 94.8% under setting [1] and 98.5% under setting [2].

In the case of `COCCn1c(=S)[nH]c2cc(C(=O)NCCc3ccc(OC)c(OC)c3)ccc2c1=O`, where the note is “H69AR cells + 2 uM doxorubicin”, the differential viability (reversal) is 2.26% (inactive). For the same compound, the viability is 75.8% under setting [1] and 78.1% under setting [2].

On to `CCOC(=O)C1=C(C)NC2=C(C(=O)CC(C)(C)C2)C1c1ccsc1` (configuration not stated), for which the differential viability (reversal) (H69AR cells + 2 uM doxorubicin) is -1.33% (inactive). For the same compound, the viability amounted to 85.8% under setting [1] and 84.5% under setting [2].

In the case of `COc1ccc(-n2nc(C(=O)NCC(=O)Nc3cccc(C)n3)c3ccccc3c2=O)cc1`, for the setting “H69AR cells + 2 uM doxorubicin”, the differential viability (reversal) was -0.23% (inactive). The viability is, setting by setting: under setting [1], 74.5%; under setting [2], 74.2%.

Turning to `CC/C(O)=N\S(=O)(=O)c1ccc(N=NN(C)C)cc1`, the differential viability (reversal) (H69AR cells + 2 uM doxorubicin) was -1% (inactive). Also, the viability is, setting by setting: under setting [1], 86.7%; under setting [2], 85.7%.

Take `O=C(NCc1cccnc1)Nc1ccccc1F`: for the setting “H69AR cells + 2 uM doxorubicin”, the differential viability (reversal) is -0.98% (inactive). The viability was determined as 99.8% under setting [1] and 98.8% under setting [2].

`COCCCNC(=O)CN1CCN(Cc2ccccc2Cl)C1=O`: the differential viability (reversal) (H69AR cells + 2 uM doxorubicin) was 11.7% (inactive). The viability under setting [1] was 86.8% and the viability under setting [2] is 98.5%.

Take `COC(CNC(=O)Cn1ncc2ccsc2c1=O)OC`: for the setting “H69AR cells + 2 uM doxorubicin”, the differential viability (reversal) is -2.17% (inactive). The viability amounted to 103% under setting [1] and 101% under setting [2].

As for `CCCC(=O)C1CCN(Cc2ccccc2)CC1`, for the setting “H69AR cells + 2 uM doxorubicin”, the differential viability (reversal) is 1.73% (inactive). Further, the viability under setting [1] amounted to 91.3% and the viability under setting [2] stood at 93%.

Regarding `Cn1c(SCC(=O)C(C)(C)C)nnc1-c1ccccn1`, the differential viability (reversal) (H69AR cells + 2 uM doxorubicin) was 3.29% (inactive). The viability reads like this: under setting [1], 95%; under setting [2], 98.3%.

On to `COc1ccc(C(=O)Nc2nc(-c3ccc(S(=O)(=O)N4CCOCC4)cc3)cs2)cc1`, for which the differential viability (reversal) (H69AR cells + 2 uM doxorubicin) was -4.07% (inactive). Besides, the viability is 62.1% under setting [1] and 58% under setting [2].
